efficacy, outcome and AC50 data for 26 molecules are collected here from PubChem BioAssay (NCATS).

The conditions of assay [1]: Ebola virus entry assay, green fluorescence channel.
For assay [2] the following is noted: Ebola virus entry assay, blue channel fluorescence.
For assay [3] the following is noted: Ebola virus entry assay, ratio channel.
For assay [4] the following is noted: Ebola virus entry assay, green channel fluorescence.
For assay [5] the following is noted: Ebola virus entry assay, reporter ratio channel; Channel type: primary.

Each structure is given as a SMILES string. Values without a mark were called inactive. For some of these results: Results with a measured potency or affinity are listed apart. Calls of active or inactive are those of the source. The rule behind the calls is not given here.
Throughout, for efficacy: 0% is about no effect.

Take `NC(=O)C(=O)N/N=C/c1ccc([N+](=O)[O-])o1`: the efficacy in assay [1] was 21.5%. The outcome in assay [2], in assay [3], in assay [4] and in assay [5] was inactive.
Consider `CO[C@]1(NC(=O)CSC(F)F)C(=O)N2C(C(=O)O)=C(CSc3nnnn3CCO)CO[C@H]21`, for which the efficacy in assay [1] is -28.6%. Moreover, the result in assay [2], in assay [3], in assay [4] and in assay [5] was inactive.
For `CCCCc1cc2ccccc2c(OCCN(C)C)n1`, the efficacy in assay [1] is -77.9%. Besides, the AC50 in assay [2] was 8.91 µM (active); in assay [3], 7.08 µM (active); in assay [5], 7.08 µM (active). In addition, the outcome in assay [4] was inactive.
As to `Cc1c(-c2ccccc2)oc2c(C(=O)OCCN3CCCCC3)cccc2c1=O`, the efficacy in assay [1] is -55.6%. The molecule was called inactive in assay [2], in assay [3], in assay [4] and in assay [5].
In the case of `C=C[C@@]1(C)CC(=O)[C@]2(O)[C@@]3(C)[C@@H](O)CCC(C)(C)[C@@H]3[C@H](O)[C@H](OC(C)=O)[C@@]2(C)O1`, the efficacy in assay [1] is 10.9%. For the same molecule, the AC50 in assay [2] was 10 µM (active). The outcome in assay [3], in assay [4] and in assay [5] was inactive.
Consider `CN(Cc1cc(Br)cc(Br)c1N)C1CCCCC1`, for which, in assay [1], the efficacy was 17.3%. Further, the AC50 was 22.4 µM (active) in assay [2], 20 µM (active) in assay [3] and 20 µM (active) in assay [5]. In addition, the molecule was classed as inactive in assay [4].
`O=S1(=O)c2cccc3cccc(c23)N1CCCN1CCN(c2ccc(F)cc2)CC1`: in assay [1], the efficacy was -13.1%. In addition, the concentration at half-maximal activity (AC50) in assay [2], in assay [3] and in assay [5] was 25.1 µM (active) in each case. Besides, the result in assay [4] was inactive.
With `C#C[C@]1(OC(C)=O)CC[C@H]2[C@@H]3CCC4=C/C(=N/O)CC[C@@H]4[C@H]3CC[C@@]21CC`, the efficacy in assay [1] was -27.8%. In addition, the AC50 in assay [2] and in assay [5] was 39.8 µM (active) in each case. For the same molecule, the result in assay [3] and in assay [4] was inactive.
On to `COc1ccc(CN(CCN(C)C)c2ccccn2)cc1`, for which the efficacy in assay [1] was 22.5%. In addition, the AC50 in assay [2], in assay [3] and in assay [5] was 15.8 µM (active) each time. The call in assay [4] was inactive.
Take `O=c1oc2c(O)c(O)cc3c(=O)oc4c(O)c(O)cc1c4c23`: in assay [1], the efficacy was 33.8%. The AC50 in assay [2], in assay [3] and in assay [5] was 11.2 µM (active) throughout. Moreover, in assay [4], the outcome was inactive.
For the molecule `O=C(/C=C/c1ccc(O)c(O)c1)O[C@@H]1C[C@@](OC(=O)/C=C/c2ccc(O)c(O)c2)(C(=O)O)C[C@@H](O)[C@@H]1O`, in assay [1], the efficacy was 21.8%. Also, the AC50 in assay [2] was 28.2 µM (active); in assay [3] it was 20 µM (active); in assay [5], 20 µM (active). Moreover, in assay [4], the result was inactive.
As for `CC(C)C[C@@H](N)C(=O)O`, the efficacy in assay [1] is 14.3%. Moreover, the molecule was classed as inactive in assay [2], in assay [3], in assay [4] and in assay [5].
With `C=CCOc1cc(Cl)ccc1C(=O)NCCN(CC)CC`, in assay [1], the efficacy is -28.4%. Further, the AC50 in assay [2] is 14.1 µM (active); in assay [3], 15.8 µM (active); in assay [5], 15.8 µM (active). Further, the molecule was classed as inactive in assay [4].
As to `CN(C)CCN(Cc1ccccc1)c1ccccn1`, the efficacy in assay [1] was 35.7%. Moreover, the AC50 in assay [2] is 22.4 µM (active); in assay [3], 20 µM (active); in assay [5] it was 20 µM (active). The result in assay [4] was inactive.
On to `CCCCC1C(=O)N(c2ccccc2)N(c2ccccc2)C1=O`, for which, in assay [1], the efficacy was -25%. The outcome in assay [2], in assay [3], in assay [4] and in assay [5] was inactive.
Turning to `C#CC1(O)CC[C@H]2[C@@H]3CCC4=CCCC[C@@H]4[C@H]3CC[C@@]21C` (stereo not given in full), the efficacy in assay [1] is 7.54%. Further, the AC50 in assay [2], in assay [3] and in assay [5] was 22.4 µM (active) each time. Besides, in assay [4], the molecule was classed as inactive.
As for `CC[C@H](c1ccc(O)cc1)[C@@H](CC)c1ccc(O)cc1`, the efficacy in assay [1] was -12.4%. Moreover, the AC50 in assay [2] was 20 µM (active); in assay [3], 25.1 µM (active); in assay [5], 25.1 µM (active). In addition, the molecule was called inactive in assay [4].
For `Cc1cc2nc3ccc(=[N+](C)C)cc-3sc2cc1N`, the efficacy in assay [1] is -32.6%. For the same molecule, the AC50 in assay [2] is 39.8 µM (active). Also, the outcome in assay [3], in assay [4] and in assay [5] was inactive.
Turning to `CCN(CC)CCNC(C(=O)OCCC(C)C)c1ccccc1` (stereo not given), the efficacy in assay [1] was 47.8%. Moreover, the AC50 was 31.6 µM (active) in assay [2], 22.4 µM (active) in assay [3] and 22.4 µM (active) in assay [5]. The outcome in assay [4] was inactive.
Take `CN(C)CCN1C(=O)c2ccccc2N(C)c2ccccc21`: in assay [1], the efficacy is -25.3%. For the same molecule, the AC50 in assay [2] and in assay [5] was 39.8 µM (active) throughout. Besides, the result in assay [3] and in assay [4] was inactive.
With `CC(C)(C)CC(C)(C)c1ccc(O)c(Cc2ccc(Cl)cc2Cl)c1`, in assay [1], the efficacy is 12.2%. Besides, the AC50 in assay [2] is 22.4 µM (active); in assay [3] it was 14.1 µM (active); in assay [5] it was 14.1 µM (active). The molecule was classed as inactive in assay [4].
`O=C(Nc1ncc([N+](=O)[O-])s1)c1cccs1`: in assay [1], the efficacy is -37.9%. Besides, the call in assay [2], in assay [3], in assay [4] and in assay [5] was inactive.
Turning to `CCc1cc(Cl)c(OC)c(C(=O)NC[C@@H]2CCCN2CC)c1O`, the efficacy in assay [1] is 38.6%. In addition, the AC50 was 31.6 µM (active) in assay [2], 20 µM (active) in assay [3] and 20 µM (active) in assay [5]. The molecule was classed as inactive in assay [4].
For `NC(N)=N/N=C/c1c(Cl)cccc1Cl`, the efficacy in assay [1] was -12.6%. Also, the AC50 in assay [2], in assay [3] and in assay [5] was 28.2 µM (active) each time. In addition, the call in assay [4] was inactive.
`CC(CNC1CCCCC1)OC(=O)c1ccccc1` (stereo not given): the efficacy in assay [1] is 19.5%. Also, the AC50 in assay [2], in assay [3] and in assay [5] was 8.91 µM (active) in each case. In addition, the outcome in assay [4] was inactive.
In the case of `Cc1cc(CC(=O)O)n(C)c1C(=O)c1ccc(Cl)cc1`, the efficacy in assay [1] is 24%. Also, the result in assay [2], in assay [3], in assay [4] and in assay [5] was inactive.

The AC50 is the concentration at which the activity in the assay is half-maximal.
